# Laboratory results published in PubChem BioAssay AID1345083 (National Center for Advancing Translational Sciences (NCATS), 2018).
# The campaign covered roughly 94,000 compounds. About 6,200 (6.6%) were called active. Inconclusive results (about 31%) are left out. Calls follow the shape of the dose curve; as a rule, active = well fitted inhibition curve with a large enough effect; inconclusive = small, poorly fitted or top-dose-only effect; inactive = flat fitted curve, though single readings scatter. What follows is part of a selection rich in actives, with near analogues and random picks from the rest. Entries that show only a call come without a potency.
# Experiment: Cytotoxic Profiling in HEK 293 Cell Line of Diverse Libraries Using Quantitative High-Throughput Screening; also: nearly all actives have a fitted effect of over 60% in size
# Conditions: HEK 293 viability, ATP luminescence (CellTiter-Glo), 48-72 h; series mostly up to 115 µM
# In short: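 HEK 293 cells seeded at 250 cells/well were exposed to compound for 48 or 72 hr at 37 degree Celsius. Viability taken as ATP content by CellTiter-Glo luminescence.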
# Potency is read from the fitted curve at half-maximal effect.
row,SMILES,Potency
1,CC1(c2ccccc2)N(Cc2ccccc2)C(=O)OC12CCN(c1ccncc1)CC2 (configuration not stated),89.1 µM (active)
2,Cc1cccc(-c2cc(C3CCN(S(=O)(=O)c4cccc(C#N)c4)CC3)[nH]n2)c1,25.1 µM (active)
3,O=C(c1ccc2c(c1)OCO2)N1CCC2(C1)C(=O)Nc1ccccc12 (configuration not stated),inactive
4,COc1ccccc1NC(=O)C1c2ccccc2C(=O)N(CC(C)C)C12CCCC2 (configuration not stated),70.8 µM (active)
5,CC(c1cccs1)N(C)Cc1ccncc1 (configuration not stated),inactive
6,CCC(C)NC(=O)C1COC2(CCN(C(=O)CC(C)(C)C)CC2)N1C(=O)c1cccc(OC)c1 (configuration not stated),inactive
7,COc1ccc(CN2CCC3(Cc4ccccc4CNC3=O)C2)cc1OC (configuration not stated),inactive
8,CN(Cc1ccc(-c2ccccc2)cc1)C(=O)c1ccccc1F,89.1 µM (active)
9,Cc1cc2cccc(-c3nc(C4CCOC4)nn3CC(=O)O)c2o1 (configuration not stated),inactive
10,CCN1CCCCC12Cc1ccccc1CN(S(C)(=O)=O)C2 (configuration not stated),inactive
11,CC(=O)N1CC2(CCN(CCCn3ccnc3C)CC2)CC1C(=O)O (configuration not stated),inactive
12,COc1ccc(C(=O)NCCC2CCN(C(=O)Nc3cc(F)ccc3F)CC2)cc1,inactive
13,COc1ccc2[nH]c3c(c2c1)CCNC31CCN(C(=O)Cn2ccnc2)CC1,inactive
14,O=C(NC1CCCN(c2cc(-c3ccc(Cl)cc3)[nH]n2)C1)c1ccccc1F (configuration not stated),44.7 µM (active)
15,Cc1cc(C)n(CCC(=O)N[C@@H]2CN(S(C)(=O)=O)C[C@H]2CN(C)C)n1,inactive
16,CCNC(=O)O[C@@H]1CO[C@H]2[C@@H]1OC[C@@H]2NC(=S)Nc1cccc2ccccc12,70.8 µM (active)
17,COc1ccc(F)cc1-c1ccc(CN2CCCCC2C(=O)NCc2ccccn2)cc1 (configuration not stated),25.1 µM (active)
18,CCCNC(=O)N(C1CCOCC1)C1CCN(S(=O)(=O)c2ccc(F)cc2)CC1,inactive
19,CN(C)C(=O)c1cccnc1OC1CCN(S(=O)(=O)c2ccc(F)c(F)c2)C1 (configuration not stated),inactive
20,O=C(NCc1cnn(Cc2ccccc2)c1)c1ccc2oc(-c3cccc(F)c3)nc2c1,7.08 µM (active)
21,COc1ccc2[nH]cc(CCNC(=O)C3CCCN(Cc4ccncc4)CCC(=O)NCC3)c2c1 (configuration not stated),inactive

row,SMILES,Potency
1,COCC(=O)N(C1CCOCC1)C1CCN(C(=O)c2cccc(OC)c2)CC1,inactive
2,COc1ccc([C@@H](NC(=O)Cc2c(F)cccc2Cl)C2CC(O)C2)cn1 (some centres not stated),inactive
3,O=C(NCCCc1ccccc1)C1CCc2nnc(-c3cccc(C(F)(F)F)c3)n21 (configuration not stated),inactive
4,O=C(NCC1CC1)C1CCCN(C2CCN(Cc3ccncc3)CC2)C1 (configuration not stated),inactive
5,CCN1c2cc(C(=O)NCc3ccccc3C(F)(F)F)ccc2C(=O)N2CCCCCC21 (configuration not stated),39.8 µM (active)
6,COc1ccc(CC2CCOC3(CCN(C(=O)NCC(C)C)CC3)C2)cc1 (configuration not stated),39.8 µM (active)
7,COc1cc(=O)n2c(c1C(=O)Nc1ccc(Cl)c(F)c1)CCCC2,inactive
8,CCN1CC2(CCN(C(=O)c3cccc(N4CCOCC4)c3)CC2)OC1=O,inactive
9,CN(C)CCNC(=O)C(C)(C)Oc1nn(Cc2cccc(Cl)c2)c2ccccc12,31.6 µM (active)
10,CCc1cccc(NC(=O)Cn2c(=O)c(-c3noc(CC)n3)c3n(c2=O)CCCC3)c1,inactive
11,COCc1nncn1C1CCN(C(=O)c2ccccc2OC(F)(F)F)CC1,inactive
12,COCCNC(=O)N1CCc2nn(Cc3ccccc3)c(=O)n2CC1,inactive
13,CNC(=O)N1CCCC1c1nc(C2CN(C(=O)c3nccn3C)C2)no1 (configuration not stated),inactive
14,CN(C)C[C@@H]1CN(S(C)(=O)=O)C[C@H]1NC(=O)c1ccc(C#N)cc1,inactive
15,CC(C)c1nnc(C2CN(C(=O)c3ccc4ccccc4n3)CC23CCOCC3)o1 (configuration not stated),inactive
16,CNC(=O)c1cc(C)nc2onc(C3CCCN3C(=O)c3ccccc3OC)c12 (configuration not stated),inactive
17,Cc1nsc(NC(=O)N2CCC(C(=O)N3CCCC3)CC2)n1,inactive
18,CC(C(=O)NC1CCCCC1)[C@@H]1CC[C@@]2(C)CC[C@H](N[S+](C)(=O)[O-])[C@@H](C)[C@@H]2[C@H]1O (some centres not stated),inactive
19,COc1cccc(CN2Cc3nc(-c4cc(F)cc(F)c4)ccc3OCC2=O)c1,63.1 µM (active)
20,O=C(Nc1ccc(Cl)cc1)N[C@H]1CO[C@H]2[C@@H]1OC[C@H]2O,inactive
21,Cc1ccc(NC(=O)N2CC[C@H]3C(=O)NCCCCCN(Cc4cccnc4)[C@@H]3C2)cc1C,inactive

row,SMILES,Potency
1,Cc1ccc(C(=O)N2CCC(c3n[nH]c(=O)n3-c3ccccc3)CC2)cc1F,inactive
2,Cc1cc(=O)n(CC(=O)Nc2cccc(Cl)c2C)c(N2CCc3ccccc3C2)n1,inactive
3,Cc1cc(C(=O)N2CCCCC2c2noc(COc3ccc(F)cc3)n2)nn1C (configuration not stated),inactive
4,O=C(c1ccc(Cl)cc1Cl)N1CCC(c2nnc3n2C(C(=O)N2CCN(c4ncccn4)CC2)CC3)CC1 (configuration not stated),inactive
5,COc1cccc(-c2cccc(C(=O)N3CCCC3C(=O)NCC3CC3)c2)c1 (configuration not stated),inactive
6,O=C(Cc1cccc(F)c1)N1CC(CNC(=O)N2CCCC2)C2(CCOCC2)C1 (configuration not stated),inactive
7,CCOC(=O)C1CC1CN1CCCC12Cc1ccccc1CNC2=O (configuration not stated),inactive
8,c1cncc(CN2CC(Oc3ccc4c(c3)OCO4)C2)c1,inactive
9,CN1CC(=O)N(c2cccnc2)Cc2c1ncnc2N1CCN(c2ccccn2)CC1,inactive
10,O=C(C1CCc2nnc(C3CCN([S+](=O)([O-])c4ccccc4)CC3)n21)N1CCOCC1 (configuration not stated),inactive
11,O=C([C@@H]1C[C@H](F)CN1S(=O)(=O)c1ccc(Cl)cc1)N1CCCCC1,inactive
12,CN1CCN(C(=O)CC2=C3CCCCC3NC2=O)CC1 (configuration not stated),inactive
13,O=C(c1ccncc1)N1CCN(c2ccc(Cl)nn2)C(=O)C1,inactive
14,Cc1ccccc1C(=O)N1CCN(C(=O)c2nc3cccnc3n(C3CC3)c2=O)CC1,inactive
15,Brc1cccc(-c2noc(-c3nc(-c4ccncc4)no3)n2)c1,inactive
16,CCNC(=O)c1cccnc1OC1CCN(C(=O)CC2CCCC2)C1 (configuration not stated),inactive
17,O=C(O)c1ccc2c(c1)CC(=O)N2Cc1cccc(F)c1,inactive
18,CC(C)CNC(=O)C1Cn2cccc2C(=O)N1CC(C)C (configuration not stated),inactive
19,O=C(c1cccc(O)c1)N1CCNc2cnc(Nc3cccc(F)c3)nc2C1,100 µM (active)
20,O=[S+]([O-])(c1ccccc1)N1CCC2(CC(c3cccnc3)=NO2)C1 (configuration not stated),inactive
